Assay [1] is described as follows: stimulators of nuclear beta-catenin in C2C12, primary screen, imaging, WNT3A-conditioned medium, mouse C2C12, NPC library (AID 1117326; in the data active means nuclear beta-catenin stimulation mostly above about 4.2%, no sharp cut-off; inactive means mostly below about 10%). Particulars: stronger effect = higher value.
Assay [2] is described as follows: stimulators of insulin release from INS-1E, primary screen, cell-based, 5 mM glucose, NPC library (AID 1117329;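 active means compound raises insulin release from rat beta cells at 5 mM glucose, no numeric limit stated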). Particulars: rat INS-1E insulin secretion, at 10 µM, stronger effect = higher value.
The nature of assay [3]: growth inhibition of GSK3B-pretreated HCT116 cells – cell-based, CellTiter-Glo, 0.2 to 20 µM (AID 1117336;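 active means compounds lowering colon cancer cell viability after pretreatment blocking the GSK3B kinase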). Particulars: HCT116 viability after GSK3B inhibitor, at 20 µM, stronger effect = higher value. In general terms: Cellular ATP, detected with luciferase, serves as a proxy for viable cell number.
Assay [4] can be described thus: inhibition of endothelial tube formation, primary screen, imaging, VEGF stimulated, CD31 staining, tube area, NPC library (AID 1117340;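 active means compound that reduces growth-factor-driven endothelial tube area in a mixed cell culture, no cutoff stated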). Particulars: VEGF-stimulated ADSC/ECFC co-culture, at 10 µM, stronger effect = higher value.
Assay [5] is described as follows: glucagon-like peptide 1 release enhancers, primary assay, NCI-H716 cell line, NPC library (AID 1117341;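 active means compound raises GLP1 secretion from the human gut endocrine cells, with no numeric limit stated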). Conditions: NCI-H716 cells, at 10 µM, stronger effect = higher value.
A short description of assay [6]: HCT116 colon cancer cell growth inhibition, primary screen, CellTiter-Glo luminescence, NPC library (AID 1117342;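 active means compounds that lower survival of HCT116 colon cancer cells in the luminescence readout, no numeric limit stated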). Particulars: at 20 µM (top of the series).
Assay [7] is described as follows: CellTiter-Glo luminescent readout of SW480 viability loss, NPC library primary (AID 1117343). Particulars: CellTiter-Glo luminescence; at 20 µM (top of the series) unless noted.
Assay [8] can be described thus: decreased DLD-1 cellular survival, CellTiter-Glo luminescent readout, NPC compound collection, primary HTS (AID 1117346;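 active means compounds that lower survival of DLD-1 colon cancer cells in the luminescence readout, no cutoff given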). Particulars: DLD-1 viability, CellTiter-Glo luminescence; at 20 µM (top of the series).
A short description of assay [9]: sensitizers of A549 cells to miR-34 induction, primary screen, imaging, A549 dox-inducible miR-34, nuclei and caspase counts (AID 1347080;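 active means compounds whose cell count with miR-34 switched on is under 0.7 times the count with it off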). Conditions: A549 miR-34 inducible, Hoechst nuclei count, 48 h.
The target of assay [10] is NAD(+) hydrolase SARM1 (Homo sapiens) (UniProt Q6SZW1). In words: SARM1 TIR NADase inhibitors, cell lysate, NAD-Glo luminescence (AID 1508614;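 active means compound whose remaining NAD level is above about 45 nM, limit read from the data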). Particulars: SAM-TIR HEK293T lysate NADase, at 1 µM, stronger effect = higher value.
Chain of NAD(+) hydrolase SARM1 (Homo sapiens) (Q6SZW1 whole entry, looked up): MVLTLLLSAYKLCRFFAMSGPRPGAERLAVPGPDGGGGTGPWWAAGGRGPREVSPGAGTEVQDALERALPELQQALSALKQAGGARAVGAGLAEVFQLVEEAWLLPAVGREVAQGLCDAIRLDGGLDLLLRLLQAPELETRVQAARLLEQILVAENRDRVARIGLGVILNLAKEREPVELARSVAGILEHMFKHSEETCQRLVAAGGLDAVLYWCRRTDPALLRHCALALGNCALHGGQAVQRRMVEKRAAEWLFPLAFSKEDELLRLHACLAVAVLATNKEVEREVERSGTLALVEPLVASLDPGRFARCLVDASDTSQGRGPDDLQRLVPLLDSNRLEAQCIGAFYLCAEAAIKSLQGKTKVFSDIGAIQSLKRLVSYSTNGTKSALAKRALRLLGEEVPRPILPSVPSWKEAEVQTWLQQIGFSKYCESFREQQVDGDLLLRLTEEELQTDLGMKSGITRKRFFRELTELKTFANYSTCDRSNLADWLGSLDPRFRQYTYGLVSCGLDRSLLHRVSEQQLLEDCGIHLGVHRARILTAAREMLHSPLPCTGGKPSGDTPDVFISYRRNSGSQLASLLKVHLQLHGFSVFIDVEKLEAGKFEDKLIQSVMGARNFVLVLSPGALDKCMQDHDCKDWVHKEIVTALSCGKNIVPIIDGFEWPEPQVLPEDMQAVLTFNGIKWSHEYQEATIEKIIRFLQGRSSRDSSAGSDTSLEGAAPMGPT
A short description of assay [11]: hESC survival regulators, cell-based (AID 493140; call rule not given here;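 further: cells exposed to compounds for four days before counting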). Conditions: human embryonic stem cell survival screen; stronger effect = higher value.
The nature of assay [12]: liver-stage malaria parasite growth inhibition, primary screen, cell-based, HepG2, luciferase luminescence, HepG2 viability (AID 624349; in the data active means parasite load remaining mostly below about 12%, no sharp cut-off; inactive means mostly above about 10%;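 further: 100% = mean of DMSO negative control wells on the same plate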). Particulars: P. berghei liver stage in HepG2, luciferase luminescence, concentration not given here; parasite load remaining: stronger effect = lower value; viability: measured here: HepG2 viability without parasites.
The nature of assay [13]: survival rescue of mitochondrial mutant cells in low glucose, primary screen, MELAS cybrids, Rieske KO mouse fibroblasts, CellTiter-Glo (AID 1508586;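 active means mean z-score across replicates of 1.96 or higher in either the MELAS or the Rieske mutant cell line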;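 further: z relative to plate mean and SD of compound and empty wells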).
For assay [14], the target named is ATP-dependent translocase ABCB1 (Homo sapiens) (UniProt P08183). In words: MDR1 (ABCB1) efflux transporter inhibition, cell-based (AID 377; in the data active means fluorescence slope change above about 50%). Conditions: MDR1-expressing cells, fluorescent substrate accumulation slope; stronger effect = higher value; concentration not given here.
Chain of ATP-dependent translocase ABCB1 (Homo sapiens) (P08183 whole entry, looked up): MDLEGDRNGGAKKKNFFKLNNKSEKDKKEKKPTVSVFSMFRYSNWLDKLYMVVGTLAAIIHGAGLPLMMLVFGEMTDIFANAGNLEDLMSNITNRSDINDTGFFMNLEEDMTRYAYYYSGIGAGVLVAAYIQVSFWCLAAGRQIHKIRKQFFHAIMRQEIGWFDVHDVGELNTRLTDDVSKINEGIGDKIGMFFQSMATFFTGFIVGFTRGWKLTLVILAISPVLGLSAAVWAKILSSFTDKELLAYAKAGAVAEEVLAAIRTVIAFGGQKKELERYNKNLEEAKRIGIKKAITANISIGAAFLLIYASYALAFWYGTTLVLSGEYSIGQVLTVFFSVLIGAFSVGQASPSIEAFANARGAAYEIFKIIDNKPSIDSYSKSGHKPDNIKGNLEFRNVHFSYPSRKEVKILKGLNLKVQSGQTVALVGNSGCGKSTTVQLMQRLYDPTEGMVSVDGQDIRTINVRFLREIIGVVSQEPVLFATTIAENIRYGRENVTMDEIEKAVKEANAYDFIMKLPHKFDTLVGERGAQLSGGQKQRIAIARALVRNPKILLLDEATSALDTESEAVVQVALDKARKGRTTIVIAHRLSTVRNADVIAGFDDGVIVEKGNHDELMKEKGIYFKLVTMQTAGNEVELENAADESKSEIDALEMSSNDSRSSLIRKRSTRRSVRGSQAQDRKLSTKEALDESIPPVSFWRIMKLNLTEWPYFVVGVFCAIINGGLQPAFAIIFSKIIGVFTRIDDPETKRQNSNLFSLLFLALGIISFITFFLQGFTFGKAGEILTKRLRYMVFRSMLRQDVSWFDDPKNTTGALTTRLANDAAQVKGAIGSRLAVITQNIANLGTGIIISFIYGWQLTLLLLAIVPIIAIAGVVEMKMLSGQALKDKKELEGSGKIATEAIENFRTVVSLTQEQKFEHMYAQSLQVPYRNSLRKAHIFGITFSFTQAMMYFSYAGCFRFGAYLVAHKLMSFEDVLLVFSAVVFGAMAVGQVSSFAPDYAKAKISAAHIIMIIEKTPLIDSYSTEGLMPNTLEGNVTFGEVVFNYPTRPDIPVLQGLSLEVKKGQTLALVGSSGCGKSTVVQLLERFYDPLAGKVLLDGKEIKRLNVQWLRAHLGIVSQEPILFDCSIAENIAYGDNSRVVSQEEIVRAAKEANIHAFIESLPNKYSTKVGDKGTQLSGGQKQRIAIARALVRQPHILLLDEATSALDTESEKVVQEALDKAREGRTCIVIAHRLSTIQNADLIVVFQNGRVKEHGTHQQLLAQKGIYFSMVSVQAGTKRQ
Where [15] appears, read: stronger effect = lower value, cell number ratio, induced over uninduced.
[16] abbreviates: measured here: relative caspase fold change +Dox/-Dox.
Setting [17] is: measured here: total cells with miR-34 induction, stronger effect = lower value.
[18] abbreviates: measured here: total cells without miR-34 induction.
Setting [19] is: MELAS cybrid survival, CellTiter-Glo 48 h, stronger effect = higher value.
Setting [20] is: Rieske KO mouse fibroblast survival, CellTiter-Glo 72 h.

The text below walks through data of PubChem BioAssay.

Values joined by “and” are separate entries in the source; they are usually repeats but may differ in a detail not shown here. Identical values can stand only once. Inconclusive results are not listed. Active and inactive are the calls of the source.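 How the source made its calls, unless noted: active means compounds that lower viability of the colon cancer cells in the luminescence readout, with no numeric limit stated; inactive means the rest.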

`O=C(O)c1ccc[n+]([O-])c1`: the nuclear beta-catenin stimulation in assay [1] (at 10 µM) is -0.8% (inactive); in assay [1] (stimulation, at 2 µM) it was 2%. The insulin secretion stimulation in assay [2] is -0.6% (inactive). Also, the viability decrease in assay [3] is -4.35% (inactive). Further, the tube area decrease in assay [4] was 11.3% (active). For the same compound, in assay [5], the GLP1 secretion stimulation is 0% (inactive). Also, in assay [6], the inhibition of viability is -1.7% (inactive). For the same compound, the viability decrease (inhibition) is 14.2% (inactive) in assay [7] and -2.85% (inactive) in assay [8]. Besides, the fold change in assay [9] (setting [15]) is 0.936 (inactive); in [9] (setting [16]), 0.969. In addition, the figures for the cell count in assay [9] (setting [17]) and in [9] (setting [18]) were 8660 and 9250, respectively. In assay [10], the remaining NAD is 10 nM (inactive).

With `CC(C)(C)C(=O)OCOC(=O)[C@@H]1N2C(=O)[C@@H](NC(=O)[C@H](N)c3ccccc3)[C@H]2SC1(C)C`, in assay [11], the survival was 8.83 (inactive). For the same compound, the parasite load remaining in assay [12] is 105% (inactive). In [12], this compound returned a viability of 75%. Besides, the nuclear beta-catenin stimulation in [1] (at 10 µM) was -2.4% (inactive); in assay [1] (stimulation, at 2 µM), -1.3%. In addition, in assay [2], the insulin secretion stimulation was 2.2% (inactive). Further, the viability decrease in assay [3] was -4.7% (inactive). Besides, the tube area decrease in assay [4] was -15.2% (inactive). The GLP1 secretion stimulation in assay [5] was 2.6% (inactive). Moreover, in [6], the inhibition of viability is -17.9% (inactive). Further, the viability decrease (inhibition) is 5.3% (inactive) in [7] and -16.8% (inactive) in assay [8]. For the same compound, the fold change in [9] (setting [15]) was 0.926 (inactive); in assay [9] (setting [16]), 0.701. Also, the cell count in assay [9] (setting [17]) amounted to 9310; in assay [9] (setting [18]) it was 10100. Besides, the values for the z-score in assay [13] (setting [19]) and in [13] (setting [20]) were -1.1 (inactive) and -0.251, respectively.

On to `C=CCN1C[C@H](C(=O)N(CCCN(C)C)C(=O)NCC)C[C@@H]2c3cccc4[nH]cc(c34)C[C@H]21`, for which the parasite load remaining in assay [12] was 25.1% (inactive). The viability in assay [12] came to 72%. Also, the nuclear beta-catenin stimulation in [1] (at 10 µM) was -1.1% (inactive); in assay [1] (stimulation, at 2 µM), 0.7%. In [2], the insulin secretion stimulation was 0% (inactive). Moreover, the viability decrease in [3] is -6.9% (inactive). Further, the tube area decrease in [4] was -11.9% (inactive). Moreover, the GLP1 secretion stimulation in assay [5] is 0.5% (inactive). Moreover, in assay [6], the inhibition of viability was -2% (inactive). The results for the viability decrease (inhibition) in [7] and in assay [8] were 22.3% (inactive) and 59% (active), respectively. Further, the values for the fold change in assay [9] (setting [15]) and in [9] (setting [16]) were 0.881 (inactive) and 1.06, respectively. Also, the cell count in assay [9] (setting [17]) turned out to be 8560; in assay [9] (setting [18]) it was 9720. The z-score is -0.306 (inactive) in assay [13] (setting [19]) and -1.44 in assay [13] (setting [20]).

Consider `CN1CCCC(CC2c3ccccc3Sc3ccccc32)C1` (configuration not stated), for which the fluorescence slope change in [14] is 182% (active). Further, the survival in assay [11] was 1.75 (inactive). Also, the parasite load remaining in assay [12] is 16% (inactive) and 60.9% (inactive). Besides, the viability in [12] is 59.4% and 67.6%. Moreover, the nuclear beta-catenin stimulation in assay [1] (at 10 µM) is 0.2% (inactive); in [1] (stimulation, at 2 µM), 1.3%. Further, the insulin secretion stimulation in assay [2] was 20.3% (active). Also, the viability decrease in [3] is 45.1% (inactive). Moreover, in assay [4], the tube area decrease was 54.2% (active). Besides, the GLP1 secretion stimulation in [5] was 20% (active). Further, the inhibition of viability in assay [6] was 86% (active). Besides, the viability decrease (inhibition) in [7] was 110% (active); in assay [8], 77.8% (active). Besides, the fold change in [9] (setting [15]) was 0.892 (inactive); in [9] (setting [16]) it was 1.45. In addition, the values for the cell count in [9] (setting [17]) and in [9] (setting [18]) were 6900 and 7740, respectively. Moreover, the z-score is -0.486 (inactive) in [13] (setting [19]) and 0.0453 in assay [13] (setting [20]).

With `O=C1CC[C@@H](C(=O)O)N1`, the nuclear beta-catenin stimulation was 2.4% (inactive) in [1] (at 10 µM) and 0.7% in assay [1] (stimulation, at 2 µM). In addition, the insulin secretion stimulation in assay [2] is -1.4% (inactive). For the same compound, the viability decrease in assay [3] is -1.95% (inactive). The tube area decrease in assay [4] was 9.1% (inactive). Further, the GLP1 secretion stimulation in assay [5] is -0.7% (inactive). Besides, the inhibition of viability in [6] was 11.4% (inactive). Further, the viability decrease (inhibition) is 17.1% (inactive) in assay [7] and 6.75% (inactive) in [8]. The fold change in [9] (setting [15]) is 0.878 (inactive); in assay [9] (setting [16]), 0.936. Further, the results for the cell count in [9] (setting [17]) and in assay [9] (setting [18]) were 8600 and 9800, respectively. For the same compound, the remaining NAD in assay [10] was 10 nM (inactive).

The term viability denotes a read-out of living cells in per cent, often relative to untreated cells.
